Assay in all cases: DAPPL (digital affinity profiling via proximity ligation, sequencing); 10 mM Tris-HCl pH 7.5, 50 mM NaCl, 1 mM DTT, 4% glycerol, room temperature, 30 min; GST-TFs on glutathione beads, 16-mer random dsDNA library, 0.1% formaldehyde crosslink after washing; high values mean tight binding
One experiment has as its target T1, FLI1 (Homo sapiens, UniProt Q01543 1-452).
T1 sequence: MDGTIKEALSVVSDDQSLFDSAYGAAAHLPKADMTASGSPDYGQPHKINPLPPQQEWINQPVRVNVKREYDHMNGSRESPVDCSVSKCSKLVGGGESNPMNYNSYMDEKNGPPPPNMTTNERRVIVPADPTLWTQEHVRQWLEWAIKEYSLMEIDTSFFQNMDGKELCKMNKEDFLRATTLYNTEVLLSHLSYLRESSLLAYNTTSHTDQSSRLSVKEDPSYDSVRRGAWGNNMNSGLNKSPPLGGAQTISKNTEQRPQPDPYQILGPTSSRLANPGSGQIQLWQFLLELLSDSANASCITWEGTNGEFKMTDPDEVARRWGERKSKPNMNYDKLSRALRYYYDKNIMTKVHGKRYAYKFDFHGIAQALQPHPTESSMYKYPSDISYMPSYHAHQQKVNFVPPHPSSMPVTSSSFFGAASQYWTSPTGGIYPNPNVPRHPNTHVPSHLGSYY
To be noted: protein: recombinant; tags: N-terminal GST; dsDNA, one strand shown. In a few lines: (§1)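 In yeast, human transcription factors were expressed with a GST fusion, then pulled down on glutathione beads and given DNA barcodes. Pooled with a tag-only sample, they were exposed to 200 nmole of a 16-mer random double-stranded DNA library (Tris/NaCl/DTT/glycerol buffer, room temperature, 30 min), washed, crosslinked with 0.1% formaldehyde, proximity-ligated using BsaI/T4 ligase for 1 h at 37 °C, PCR-amplified and read on an Illumina NextSeq500. Each hexamer's frequency of reads for a factor, divided by the matching frequency for the tag-only sample, gives the binding signal.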

Another experiment has as its target T2, ELK1 (Homo sapiens, UniProt P19419 1-428).
T2 sequence: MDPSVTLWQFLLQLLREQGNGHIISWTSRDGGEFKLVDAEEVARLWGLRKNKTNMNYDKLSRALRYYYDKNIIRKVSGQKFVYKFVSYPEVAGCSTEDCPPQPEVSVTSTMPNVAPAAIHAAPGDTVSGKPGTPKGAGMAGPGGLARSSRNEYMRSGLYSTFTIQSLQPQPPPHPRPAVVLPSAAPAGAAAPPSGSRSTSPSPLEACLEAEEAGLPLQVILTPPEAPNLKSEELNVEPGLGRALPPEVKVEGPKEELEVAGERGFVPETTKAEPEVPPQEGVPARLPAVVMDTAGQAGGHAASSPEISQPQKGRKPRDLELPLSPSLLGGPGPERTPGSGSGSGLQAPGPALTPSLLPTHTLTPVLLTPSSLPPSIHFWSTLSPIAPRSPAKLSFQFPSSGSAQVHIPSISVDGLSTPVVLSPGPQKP
To be noted: protein: recombinant; tags: N-terminal GST; dsDNA, one strand shown. Put shortly: as §1

Another experiment addresses T3, GABPA (Homo sapiens, UniProt Q06546 1-454).
T3 sequence: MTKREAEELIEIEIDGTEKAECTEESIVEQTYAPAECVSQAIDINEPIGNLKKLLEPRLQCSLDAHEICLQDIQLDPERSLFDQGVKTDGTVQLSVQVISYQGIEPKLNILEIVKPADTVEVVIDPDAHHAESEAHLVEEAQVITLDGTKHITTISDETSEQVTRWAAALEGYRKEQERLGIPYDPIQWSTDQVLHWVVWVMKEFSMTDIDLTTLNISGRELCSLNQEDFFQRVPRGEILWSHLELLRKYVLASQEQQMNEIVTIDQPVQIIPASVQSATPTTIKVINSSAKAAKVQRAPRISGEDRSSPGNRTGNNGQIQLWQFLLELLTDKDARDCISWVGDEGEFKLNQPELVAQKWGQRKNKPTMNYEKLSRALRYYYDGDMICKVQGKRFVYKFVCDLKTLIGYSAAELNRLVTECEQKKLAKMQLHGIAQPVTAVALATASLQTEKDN
The following applies: protein: recombinant; tags: N-terminal GST; dsDNA, one strand shown. In a few lines: as §1

The next experiment deals with T4, ERG (Homo sapiens, UniProt P11308 1-479).
T4 sequence: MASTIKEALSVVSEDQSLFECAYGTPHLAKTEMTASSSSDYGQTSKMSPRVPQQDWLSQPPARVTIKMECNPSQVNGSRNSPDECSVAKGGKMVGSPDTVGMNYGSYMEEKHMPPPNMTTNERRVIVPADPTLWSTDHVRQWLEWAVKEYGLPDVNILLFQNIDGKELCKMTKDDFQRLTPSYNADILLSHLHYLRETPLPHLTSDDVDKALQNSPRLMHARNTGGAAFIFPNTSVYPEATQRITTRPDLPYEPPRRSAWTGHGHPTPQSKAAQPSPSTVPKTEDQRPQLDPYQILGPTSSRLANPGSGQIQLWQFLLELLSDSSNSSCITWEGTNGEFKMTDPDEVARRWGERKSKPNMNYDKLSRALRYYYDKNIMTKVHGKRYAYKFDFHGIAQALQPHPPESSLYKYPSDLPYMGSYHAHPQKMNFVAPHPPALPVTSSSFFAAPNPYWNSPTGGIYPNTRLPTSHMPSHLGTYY
The following applies: protein: recombinant; tags: N-terminal GST; dsDNA, one strand shown. Put shortly: as §1

A further experiment deals with ELF1 (Homo sapiens, UniProt P32519 1-619). To be noted: protein: recombinant; tags: N-terminal GST; dsDNA, one strand shown. In a few lines: as §1
Sequence of ELF1 (P32519 whole entry): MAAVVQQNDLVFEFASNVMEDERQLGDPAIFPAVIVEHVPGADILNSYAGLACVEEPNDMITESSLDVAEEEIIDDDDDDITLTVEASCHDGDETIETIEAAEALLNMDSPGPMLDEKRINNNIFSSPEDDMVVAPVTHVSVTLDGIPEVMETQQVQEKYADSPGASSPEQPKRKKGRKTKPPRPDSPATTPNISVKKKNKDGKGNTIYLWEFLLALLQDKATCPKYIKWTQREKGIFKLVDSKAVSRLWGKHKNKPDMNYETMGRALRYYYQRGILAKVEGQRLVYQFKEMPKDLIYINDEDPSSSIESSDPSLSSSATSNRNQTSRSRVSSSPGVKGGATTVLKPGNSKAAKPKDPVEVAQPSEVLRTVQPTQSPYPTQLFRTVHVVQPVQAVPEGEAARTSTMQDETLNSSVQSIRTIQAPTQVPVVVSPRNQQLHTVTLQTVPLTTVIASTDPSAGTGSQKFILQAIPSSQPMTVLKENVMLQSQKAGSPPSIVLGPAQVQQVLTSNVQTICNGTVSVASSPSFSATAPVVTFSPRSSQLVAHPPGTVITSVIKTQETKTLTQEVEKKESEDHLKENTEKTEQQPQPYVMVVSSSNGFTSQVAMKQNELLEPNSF
The next experiment deals with T5, EHF (Homo sapiens, UniProt Q9NZC4 1-300).
T5 sequence: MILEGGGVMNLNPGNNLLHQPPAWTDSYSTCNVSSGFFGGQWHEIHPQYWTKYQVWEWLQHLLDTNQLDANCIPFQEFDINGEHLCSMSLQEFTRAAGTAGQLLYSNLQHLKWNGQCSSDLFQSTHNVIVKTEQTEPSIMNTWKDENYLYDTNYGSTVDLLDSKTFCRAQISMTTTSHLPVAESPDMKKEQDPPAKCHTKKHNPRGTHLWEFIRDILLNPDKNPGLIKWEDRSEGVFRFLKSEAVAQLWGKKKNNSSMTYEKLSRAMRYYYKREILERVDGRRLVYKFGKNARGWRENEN
To be noted: protein: recombinant; tags: N-terminal GST; dsDNA, one strand shown. In a few lines: as §1

The next experiment addresses SPI1 (Homo sapiens, UniProt P17947 1-270). The following applies: protein: recombinant; tags: N-terminal GST; dsDNA, one strand shown. Put shortly:
as §1

In another experiment the target is SPIB (Homo sapiens, UniProt Q01892 1-262). To be noted: protein: recombinant; tags: N-terminal GST; dsDNA, one strand shown. In a few lines: as §1
Sequence of SPIB (Q01892 whole entry): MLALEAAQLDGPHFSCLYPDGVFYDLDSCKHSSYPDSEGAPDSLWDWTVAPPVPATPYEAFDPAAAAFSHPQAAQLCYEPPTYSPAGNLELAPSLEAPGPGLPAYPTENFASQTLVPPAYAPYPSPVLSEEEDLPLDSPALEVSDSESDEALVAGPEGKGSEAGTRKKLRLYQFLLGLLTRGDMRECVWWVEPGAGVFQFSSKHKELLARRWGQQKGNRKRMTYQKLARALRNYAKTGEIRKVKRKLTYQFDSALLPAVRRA
A further experiment addresses T6, ELK3 (Homo sapiens, UniProt P41970 1-407).
T6 sequence: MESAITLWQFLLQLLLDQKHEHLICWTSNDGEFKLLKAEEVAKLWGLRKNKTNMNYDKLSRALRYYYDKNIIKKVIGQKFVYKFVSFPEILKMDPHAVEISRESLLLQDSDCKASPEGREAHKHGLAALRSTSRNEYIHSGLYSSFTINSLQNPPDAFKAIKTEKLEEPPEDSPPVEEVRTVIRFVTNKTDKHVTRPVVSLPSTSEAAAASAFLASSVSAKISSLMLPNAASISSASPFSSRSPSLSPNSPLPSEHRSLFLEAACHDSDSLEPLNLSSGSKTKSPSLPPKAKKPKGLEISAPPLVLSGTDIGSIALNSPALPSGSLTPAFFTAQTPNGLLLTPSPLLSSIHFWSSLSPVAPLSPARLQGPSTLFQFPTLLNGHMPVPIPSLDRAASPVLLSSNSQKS
To be noted: protein: recombinant; tags: N-terminal GST; dsDNA, one strand shown. Put shortly: as §1

For the next experiment, the target named is T7, FEV (Homo sapiens, UniProt Q99581 1-238).
T7 sequence: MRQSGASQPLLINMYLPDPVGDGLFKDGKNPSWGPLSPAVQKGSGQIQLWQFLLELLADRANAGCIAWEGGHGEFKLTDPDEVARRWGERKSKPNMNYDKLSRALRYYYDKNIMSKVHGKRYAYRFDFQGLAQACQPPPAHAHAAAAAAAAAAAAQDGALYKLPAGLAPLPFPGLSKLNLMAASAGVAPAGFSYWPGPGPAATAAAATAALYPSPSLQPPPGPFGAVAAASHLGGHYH
The following applies: protein: recombinant; tags: N-terminal GST; dsDNA, one strand shown. In a few lines:
as §1

The target of another experiment is ETV5 (Homo sapiens, UniProt P41161 1-510). To be noted: protein: recombinant; tags: N-terminal GST; dsDNA, one strand shown. In a few lines: as §1
Sequence of ETV5 (P41161 whole entry): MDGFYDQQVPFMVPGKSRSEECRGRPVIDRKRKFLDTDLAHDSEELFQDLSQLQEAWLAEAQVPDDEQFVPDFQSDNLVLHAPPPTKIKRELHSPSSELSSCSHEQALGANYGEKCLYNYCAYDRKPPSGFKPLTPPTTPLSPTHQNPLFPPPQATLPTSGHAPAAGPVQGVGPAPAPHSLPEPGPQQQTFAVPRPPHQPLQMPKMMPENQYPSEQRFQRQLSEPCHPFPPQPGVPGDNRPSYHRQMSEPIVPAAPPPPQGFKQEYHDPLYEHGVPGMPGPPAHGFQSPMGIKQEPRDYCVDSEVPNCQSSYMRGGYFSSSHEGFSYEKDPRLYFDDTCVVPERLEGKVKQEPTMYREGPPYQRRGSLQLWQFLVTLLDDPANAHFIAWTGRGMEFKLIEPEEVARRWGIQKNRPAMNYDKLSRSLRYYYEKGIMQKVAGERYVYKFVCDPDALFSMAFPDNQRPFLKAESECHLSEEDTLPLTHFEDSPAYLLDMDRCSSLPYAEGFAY
The target of another experiment is HSF1 (Homo sapiens, UniProt Q00613 1-529). To be noted: protein: recombinant; tags: N-terminal GST; chain copies: 3; dsDNA, one strand shown. In a few lines: as §1
Sequence of HSF1 (Q00613 whole entry): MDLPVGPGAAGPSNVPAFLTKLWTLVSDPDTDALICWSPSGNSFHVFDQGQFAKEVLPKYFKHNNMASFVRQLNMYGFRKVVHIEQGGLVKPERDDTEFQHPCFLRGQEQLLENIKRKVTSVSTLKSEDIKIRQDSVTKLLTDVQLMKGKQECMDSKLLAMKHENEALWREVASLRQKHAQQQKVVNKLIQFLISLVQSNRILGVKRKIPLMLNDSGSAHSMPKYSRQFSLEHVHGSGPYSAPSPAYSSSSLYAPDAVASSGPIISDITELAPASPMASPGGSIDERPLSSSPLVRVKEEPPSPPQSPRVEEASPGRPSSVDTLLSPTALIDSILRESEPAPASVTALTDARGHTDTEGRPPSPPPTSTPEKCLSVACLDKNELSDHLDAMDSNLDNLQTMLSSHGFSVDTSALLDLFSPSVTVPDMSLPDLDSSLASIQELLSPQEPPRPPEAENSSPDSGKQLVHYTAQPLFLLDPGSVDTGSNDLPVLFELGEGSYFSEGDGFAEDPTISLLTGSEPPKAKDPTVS
A further experiment deals with T8, SPIC (Homo sapiens, UniProt Q8N5J4 1-248).
T8 sequence: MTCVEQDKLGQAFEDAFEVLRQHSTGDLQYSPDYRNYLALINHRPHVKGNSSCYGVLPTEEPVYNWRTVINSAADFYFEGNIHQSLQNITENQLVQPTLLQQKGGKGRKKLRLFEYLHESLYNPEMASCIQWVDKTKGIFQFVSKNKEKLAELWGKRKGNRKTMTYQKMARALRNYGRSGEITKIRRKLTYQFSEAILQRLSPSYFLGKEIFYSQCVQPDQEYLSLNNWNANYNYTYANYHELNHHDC
To be noted: protein: recombinant; tags: N-terminal GST; dsDNA, one strand shown. Put shortly:
as §1

For the next experiment, the target named is ELF4 (Homo sapiens, UniProt Q99607 1-663). To be noted: protein: recombinant; tags: N-terminal GST; dsDNA, one strand shown. In a few lines: as §1
Sequence of ELF4 (Q99607 whole entry): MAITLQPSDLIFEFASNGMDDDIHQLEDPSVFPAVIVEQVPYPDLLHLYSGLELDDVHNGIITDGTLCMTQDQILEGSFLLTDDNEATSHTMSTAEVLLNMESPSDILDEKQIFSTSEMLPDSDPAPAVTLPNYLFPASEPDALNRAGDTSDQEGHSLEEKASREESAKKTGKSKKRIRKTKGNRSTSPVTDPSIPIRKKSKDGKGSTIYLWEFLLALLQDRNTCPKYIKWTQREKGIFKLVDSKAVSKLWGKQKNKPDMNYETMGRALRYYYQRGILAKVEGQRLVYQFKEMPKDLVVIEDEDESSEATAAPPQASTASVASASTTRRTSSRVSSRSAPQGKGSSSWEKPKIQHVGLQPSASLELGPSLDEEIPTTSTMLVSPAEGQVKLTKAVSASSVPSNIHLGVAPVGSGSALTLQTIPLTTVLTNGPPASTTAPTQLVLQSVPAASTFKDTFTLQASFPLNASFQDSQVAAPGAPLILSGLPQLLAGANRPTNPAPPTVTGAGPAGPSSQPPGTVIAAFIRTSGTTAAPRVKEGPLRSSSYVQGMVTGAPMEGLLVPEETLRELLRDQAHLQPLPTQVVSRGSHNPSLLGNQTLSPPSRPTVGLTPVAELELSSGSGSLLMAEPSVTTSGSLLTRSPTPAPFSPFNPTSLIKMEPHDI
A further experiment has as its target T9, ELK4 (Homo sapiens, UniProt P28324-2 1-405).
T9 sequence: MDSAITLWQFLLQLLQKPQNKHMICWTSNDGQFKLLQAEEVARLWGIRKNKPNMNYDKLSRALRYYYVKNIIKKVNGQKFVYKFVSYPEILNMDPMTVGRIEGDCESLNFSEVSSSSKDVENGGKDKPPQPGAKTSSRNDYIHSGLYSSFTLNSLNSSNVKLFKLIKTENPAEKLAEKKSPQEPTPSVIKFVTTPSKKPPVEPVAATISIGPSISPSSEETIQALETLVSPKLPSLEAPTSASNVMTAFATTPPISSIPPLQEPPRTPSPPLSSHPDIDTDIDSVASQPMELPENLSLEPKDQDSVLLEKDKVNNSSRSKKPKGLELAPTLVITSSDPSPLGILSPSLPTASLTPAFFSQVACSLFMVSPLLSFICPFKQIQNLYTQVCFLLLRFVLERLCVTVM
The following applies: protein: recombinant; tags: N-terminal GST; dsDNA, one strand shown. In a few lines:
as §1

A further experiment concerns the target T10, ETV2 (Homo sapiens, UniProt O00321 1-342).
T10 sequence: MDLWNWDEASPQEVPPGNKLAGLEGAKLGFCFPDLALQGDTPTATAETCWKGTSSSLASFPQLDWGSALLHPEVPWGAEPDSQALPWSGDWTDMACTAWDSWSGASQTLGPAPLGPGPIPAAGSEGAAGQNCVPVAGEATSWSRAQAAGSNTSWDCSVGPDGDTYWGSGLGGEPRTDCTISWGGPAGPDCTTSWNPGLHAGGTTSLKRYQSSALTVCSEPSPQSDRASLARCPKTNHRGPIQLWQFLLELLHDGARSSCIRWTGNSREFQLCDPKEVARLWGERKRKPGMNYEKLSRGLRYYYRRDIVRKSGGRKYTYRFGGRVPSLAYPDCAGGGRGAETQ
The following applies: protein: recombinant; tags: N-terminal GST; dsDNA, one strand shown. In a few lines:
as §1

The target in a further experiment is T11, ELF3 (Homo sapiens, UniProt P78545 1-371).
T11 sequence: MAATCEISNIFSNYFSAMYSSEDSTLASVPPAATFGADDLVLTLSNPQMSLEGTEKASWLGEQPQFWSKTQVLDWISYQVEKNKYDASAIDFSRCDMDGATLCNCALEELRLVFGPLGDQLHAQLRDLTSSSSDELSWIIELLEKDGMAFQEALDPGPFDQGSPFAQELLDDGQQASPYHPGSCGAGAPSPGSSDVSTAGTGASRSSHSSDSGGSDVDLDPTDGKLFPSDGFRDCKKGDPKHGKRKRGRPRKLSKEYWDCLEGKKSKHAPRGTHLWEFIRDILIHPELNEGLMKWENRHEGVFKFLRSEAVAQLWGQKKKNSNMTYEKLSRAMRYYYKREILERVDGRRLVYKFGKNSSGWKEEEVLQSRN
The following applies: protein: recombinant; tags: N-terminal GST; dsDNA, one strand shown. Put shortly:
as §1

The target in a further experiment is CRX (Homo sapiens, UniProt O43186 1-299). To be noted: protein: recombinant; tags: N-terminal GST; dsDNA, one strand shown. In a few lines: as §1
Sequence of CRX (O43186 whole entry): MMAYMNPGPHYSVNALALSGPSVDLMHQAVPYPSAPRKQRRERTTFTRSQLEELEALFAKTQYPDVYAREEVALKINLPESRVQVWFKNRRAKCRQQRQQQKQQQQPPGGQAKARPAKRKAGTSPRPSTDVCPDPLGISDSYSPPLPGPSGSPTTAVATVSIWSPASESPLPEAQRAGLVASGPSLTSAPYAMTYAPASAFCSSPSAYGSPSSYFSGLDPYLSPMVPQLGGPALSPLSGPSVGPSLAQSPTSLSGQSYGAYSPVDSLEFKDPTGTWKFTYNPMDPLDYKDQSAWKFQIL
The target in another experiment is ETV1 (Homo sapiens, UniProt P50549 1-477). The following applies: protein: recombinant; tags: N-terminal GST; dsDNA, one strand shown. In a few lines: as §1
Sequence of ETV1 (P50549 whole entry): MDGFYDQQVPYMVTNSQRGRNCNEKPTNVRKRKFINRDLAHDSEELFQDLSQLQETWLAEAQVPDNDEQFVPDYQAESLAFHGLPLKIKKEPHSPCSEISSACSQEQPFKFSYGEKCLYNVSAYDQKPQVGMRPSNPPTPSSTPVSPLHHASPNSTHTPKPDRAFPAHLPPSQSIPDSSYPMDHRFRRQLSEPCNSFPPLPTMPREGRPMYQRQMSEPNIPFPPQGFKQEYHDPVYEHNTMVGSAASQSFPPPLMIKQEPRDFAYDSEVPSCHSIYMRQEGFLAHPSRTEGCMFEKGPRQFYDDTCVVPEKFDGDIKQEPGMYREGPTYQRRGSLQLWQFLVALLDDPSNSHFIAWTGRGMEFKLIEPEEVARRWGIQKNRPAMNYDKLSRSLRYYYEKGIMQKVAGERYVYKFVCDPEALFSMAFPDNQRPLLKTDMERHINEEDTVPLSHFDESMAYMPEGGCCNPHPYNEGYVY

For AAGAAC, the binding signal was 1.13 fold enrichment (6-mer frequency, TF over GST control) in the experiment with FLI1; 1.18 fold enrichment (6-mer frequency, TF over GST control) with ELK1; 1.15 fold enrichment (6-mer frequency, TF over GST control) in the experiment with GABPA; 1.22 fold enrichment (6-mer frequency, TF over GST control) with ERG; 1.17 fold enrichment (6-mer frequency, TF over GST control) with ELF1; 1.24 fold enrichment (6-mer frequency, TF over GST control) with EHF. Besides, the binding signal in the experiment with SPI1 is 1.14 fold enrichment (6-mer frequency, TF over GST control); with SPIB, 1.05 fold enrichment (6-mer frequency, TF over GST control); with ELK3, 1.24 fold enrichment (6-mer frequency, TF over GST control); with FEV, 1.19 fold enrichment (6-mer frequency, TF over GST control); with ETV5 it was 1.16 fold enrichment (6-mer frequency, TF over GST control); with HSF1, 1.63 fold enrichment (6-mer frequency, TF over GST control). The binding signal was 1.24 fold enrichment (6-mer frequency, TF over GST control) with SPIC; 1.2 fold enrichment (6-mer frequency, TF over GST control) in the experiment with ELF4; 1.18 fold enrichment (6-mer frequency, TF over GST control) in the experiment with ELK4; 1.13 fold enrichment (6-mer frequency, TF over GST control) with ETV2; 1.16 fold enrichment (6-mer frequency, TF over GST control) in the experiment with ELF3; 1.28 fold enrichment (6-mer frequency, TF over GST control) with CRX. For the same sequence, the binding signal with ETV1 is 1.22 fold enrichment (6-mer frequency, TF over GST control).

Values taken from paper PMC7862700, “An all-to-all approach to the identification of sequence-specific readers for epigenetic DNA modifications on cytosine”.
